# This is part of a sample that, as a whole, favours compounds with a hit. Of some 79,000 tested, about 15% had one in any assay. A number with no mark means an inactive call. The source made the active and inactive calls. Rule as the data show it: active = growth inhibition above about 70%; inactive = the rest.
# What was measured:
# [1] = NCI Yeast Anticancer Drug Screen. Data for the rad50 strain (AID 155);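 also: 0% = growth of vehicle-only cultures of the same strain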; details: S. cerevisiae rad50 strain growth inhibition; at 50.0 µM; stronger effect = higher value
# Procedure, shortened: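 Cells are treated with compound, grown, and their growth is then scored against vehicle-only cultures of the same repair-deficient yeast strain.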
# [2] = NCI Yeast Anticancer Drug Screen. Data for the mec2-1 strain (AID 157); details: S. cerevisiae mec2-1 strain, at 50.0 µM, stronger effect = higher value
# Procedure, shortened: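 Test agents were screened against the mec2-1 yeast strain, with defined DNA repair or cell cycle alteration. Growth was scored as inhibition against vehicle-only controls.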
# [3] = NCI Yeast Anticancer Drug Screen. Data for the sgs1 mgt1 strain (AID 161);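 also: 0% = growth of cultures given vehicle only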; details: S. cerevisiae sgs1 mgt1 strain, at 50.0 µM, stronger effect = higher value
# Procedure, shortened: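 Read-out: growth inhibition vs vehicle controls. Cells: mutant yeast strain deficient in DNA damage repair.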
# [4] = NCI Yeast Anticancer Drug Screen. Data for the cln2 rad14 strain (AID 165);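 also: 0% = growth equal to vehicle treated cultures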; details: S. cerevisiae cln2 rad14 strain, at 50.0 µM, stronger effect = higher value
# Procedure, shortened: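 Growth of compound-exposed yeast (cln2 rad14 genotype) measured and expressed as inhibition relative to vehicle.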
# [5] = NCI Yeast Anticancer Drug Screen. Data for the bub3 strain (AID 167); details: S. cerevisiae bub3 mutant strain, at 50.0 µM, stronger effect = higher value
# Procedure, shortened: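 Part of a panel of yeast mutants defective in DNA damage repair or cell cycle regulation. Each strain is grown with compound, and inhibition is calculated relative to solvent-treated cultures.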
# [6] = NCI Yeast Anticancer Drug Screen. Data for the mlh1 rad18 strain (AID 175); details: S. cerevisiae mlh1 rad18 strain growth inhibition; at 50.0 µM; stronger effect = higher value
# Procedure, shortened: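 In this whole-cell yeast screen, a strain with altered DNA damage repair is challenged with compound, and its growth is measured against matched vehicle-treated controls.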
SMILES,growth inhibition [1] [%],growth inhibition [2] [%],growth inhibition [3],growth inhibition [4] [%],growth inhibition [5] [%],growth inhibition [6]
COC(=O)c1ccccc1/C=C1\Cc2ccc3c(c2C1=O)CCCC3,-30.9,-52.6,-18.9%,-7.4,5.6,-25.2%
CNC(=S)SC(=S)NC,14.6,8.3,-4.55%,-20.4,-1.75,4.75%
C=CCSc1nc2ccc(NC(C)=O)cc2s1,42.8,10.2,7.8%,19.3,20,16.7%
Nc1ncnc2c1sc(=S)n2-c1ccccc1,-5.3,4.55,13%,-1,-12.7,-10.9%
O=C(O)c1c(Cl)c(Cl)c(Cl)c(Cl)c1C(=O)Nc1ccccc1F,-3.8,-19.2,14.3%,-118,1.5,0.6%
Cc1ccc(S(=O)(=O)NC(=O)NC23CC4CC(CC(F)(C4)C2)C3)cc1,37.9,21.4,-13.6%,9.5,13.8,2.1%
COc1ccc(-c2oc3cc(OC)c(OC)c(OC)c3c(=O)c2O)cc1O,62.5,50.5,77.6% (active),44.8,65.4,70.2% (active)
O=C(C[n+]1ccccc1)c1cc2c(c3ccccc13)CCCC2,3.3,-3.2,36.3%,20.8,-4.6,19.5%
S=C1SCN(c2ccc3c(c2)OCO3)CN1c1ccc2c(c1)OCO2,-24.4,-33.9,20.9%,-0.6,-1.05,-20.1%
NCCN=C(N)C(N)=NCCN,19.1,5.3,-2.35%,-54.5,7.45,8.1%
O=C(Nc1cccc(C(F)(F)F)c1)c1ccco1,34.5,9.75,28.7%,3.55,11.1,17%
CCOC(=O)CNCc1cccc(C)c1,-1.45,-10.2,-19.1%,-82.8,0.6,1.95%
COc1ccc(CN2CCCN(Cc3ccc(OC)cc3OC)C2c2cccc(OC)c2O)c(OC)c1,20.6,16.6,12.6%,16,-6.5,6.5%
NC1Nc2ccccc2NC1=O (centres undefined),4.85,10.2,3.4%,-3.15,6.4,0.05%
COCc1ccc(C(C)(C)CC(C)(C)C)cc1,32.6,8.4,-0.1%,13.6,-0.45,-1.3%
O=c1oc2cc(O)ccc2cc1-c1nc2ccccc2o1,-2.1,-10.8,-31.2%,14.1,2.75,-4.1%
O=C1OC(C(=O)O)Cc2ccccc21 (centres undefined),-16.1,-15.2,-3.15%,-5.1,-2.3,-13.3%
NC(=S)Nc1ccccc1Cl,-14.3,-6.2,15.6%,-18.1,-10.8,10.6%
O=C(NC1CCCCC1)NC12CC3CC(CC(F)(C3)C1)C2,-9.9,-12.8,-7.55%,5.65,-12.1,6.7%
CCC[n+]1ccccc1C,-0.95,19.4,-4.3%,1.35,7.9,3.65%

SMILES,growth inhibition [1] [%],growth inhibition [2] [%],growth inhibition [3],growth inhibition [4] [%],growth inhibition [5] [%],growth inhibition [6]
COC(=O)O[C@H]1CC[C@@]2(C)C(=CC[C@H]3[C@@H]4CC[C@H]([C@H](C)CCCC(C)C)[C@@]4(C)CC[C@@H]32)C1,-21.6,-29.8,-5.6%,6.75,-11.8,-5.3%
CN(C)c1ccc2c(c1[N+](=O)[O-])Cc1ccccc1-2,18.3,3.3,6.75%,14.6,32.2,6.05%
CC(NC(=O)C(N)CC(=O)O)NC(=O)N(C)C(C)(C)C (centres undefined),-8.5,1.75,2.1%,2.65,25.4,-44.2%
CC(=O)C(c1ccccc1)S(=O)(=O)c1ccc(C)cc1 (centres undefined),13.8,-18.4,-11.7%,-42.4,24.9,-1.5%
O=c1ccc2ccc(OP(=O)(O)O)cc2o1,-12.4,-15.1,11.4%,14.1,-34.7,19.6%
CN1C(=O)CCSC1=S,3.55,-12.1,-4.7%,-18.6,14.4,-2.05%
OCc1ccc(CO)cc1,18.4,29.6,-15.6%,-4.2,8.65,7.2%
O=C1C=C(C2CCCCC2)C(=O)c2ccccc21,17,2.6,15.4%,18.3,58.5,10.3%
O=[N+]([O-])c1ccc(N=C/C=C/Nc2ccc([N+](=O)[O-])cc2)cc1,5,0.7,10.5%,-8.6,6.3,20.8%
C=CC(=O)OCCOCCOC,-21.1,-15.9,-2.35%,-5,-18.6,-14.4%
CC1=C(O)C(=O)C(C2=C(O)C(=O)C(C)=C(O)C2=O)=C(O)C1=O,5.3,-12.4,24.4%,10,5.8,12.6%
CC(=O)Nc1cccc(N=NN(C)C)c1,14.2,14.1,39%,20.5,34.4,29.6%
O=c1[nH]c2ccccc2c(N=Cc2ccccc2)c1-c1ccccc1,-6.95,-20.6,-4.6%,-26.8,-12.1,-0.4%
CC(OS(C)(=O)=O)C(C)OS(C)(=O)=O (centres undefined),2.4,-9.35,-11.7%,-10.4,0.95,-19.6%
CC#CCCCC1(C)CCNC1=S (centres undefined),13.8,10.2,30.5%,21.9,0.8,24.6%
O=C(Nc1ccccc1)Oc1cccc(-c2ccc(-c3ccccc3)cc2)c1,29.4,6.5,33.7%,18.9,49.5,18.2%
N#C/C(=C\c1c(S(=O)(=O)O)sc2ccccc12)C(N)=O (tested in a mixture with another compound),30.3,10.1,17.1%,25.3,-0.9,21.8%
N=C(N)SCC(O)C(O)CSC(=N)N (centres undefined),0.3,4.4,-0.95%,-30.1,-6.45,-1.5%
NCCCNCCCCNC(=O)C(O)NC(=O)CCCCCCN=C(N)N (centres undefined),-2.7,-11.2,-2.05%,11.4,3.4,-1.6%

# From PubChem BioAssay (NCI)
